Assay [1] in a line: A CellTox Green Cytotoxicity Assay to monitor cytotoxicity in HEK293 cells - 32 hour (AID 1224881). Also: nearly all actives have a fitted effect of over 40% in size. Also: potency is read from the fitted curve at half-maximal effect. Summed up:
(§1)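 Each value comes from one timepoint of a single continuous run in which HEK293 cells with CellTox Green were exposed to compound for up to 40 h at 37 C, dye fluorescence rising with cell death.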

A short description of assay [2]: A CellTox Green Cytotoxicity Assay to monitor cytotoxicity in HepG2 cells - 0 hour (AID 1224882). Also: nearly all actives have a fitted effect of over 35% in size. Also: potency is read from the fitted curve at half-maximal effect. Summed up:
(§2)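 Continuous culture of HepG2 cells with a membrane-impermeant DNA dye; rising fluorescence marks dead cells. Compound exposure lasted up to 40 h at 37 C, with reads every 8 h from 0 h.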

The nature of assay [3]: A CellTox Green Cytotoxicity Assay to monitor cytotoxicity in HEK293 cells - 8 hour (AID 1224884). Also: nearly all actives have a fitted effect of over 35% in size. Also: potency is read from the fitted curve at half-maximal effect. In short, it runs like this: as §1
Assay [4] in a line: qHTS RealTime-Glo MT Cell Viability Assay in HepG2 cells - 16 hour (AID 1224885). Also: nearly all actives have a fitted effect of over 50% in size. Summed up: (§3)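 Compound treatment began 5 h after plating HepG2 cells (600/well) with NanoLuc luciferase and prosubstrate. Plates stayed at 37 C for 40 h; luminescence was captured at six time points, 0 h through 40 h.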
On the technique in general: Quantitative high-throughput screening tests each substance at several concentrations.

Assay [5] can be described thus: qHTS RealTime-Glo MT Cell Viability Assay in HEK293 cells - 24 hour (AID 1224886). Also: nearly all actives have a fitted effect of over 50% in size. Also: potency is read from the fitted curve at half-maximal effect. In short, it runs like this:
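Quantitative high-throughput screen of the Tox21 10K library in HEK293: cells and RealTime-Glo reagents plated together, compound added at 5 h, luminescence monitored through 40 h at 37 C.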

Assay [6] is described as follows: qHTS RealTime-Glo MT Cell Viability Assay in HEK293 cells - 8 hour (AID 1224887). Also: nearly all actives have a fitted effect of over 50% in size. Also: potency is read from the fitted curve at half-maximal effect. Summed up:
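qHTS format; HEK293 cells with NanoLuc/prosubstrate reagent, 37 C/5% CO2 for 5 h pre-dosing; compounds 23 nL in DMSO; luminescence at each time point reflects viable cells.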

A short description of assay [7]: A CellTox Green Cytotoxicity Assay to monitor cytotoxicity in HEK293 cells - 16 hour (AID 1224888). Also: nearly all actives have a fitted effect of over 35% in size. Summed up:
as §1

Assay [8] in a line: qHTS RealTime-Glo MT Cell Viability Assay in HepG2 cells - 0 hour (AID 1224889). Also: nearly all actives have a fitted effect of over 50% in size. Summed up: as §3
The nature of assay [9]: qHTS assay to identify small molecule antagonists of the estrogen receptor alpha (ER-alpha) signaling pathway using the BG1 cell line in the presence of 0.1 nM 17-beta-estradiol - cell viability counter screen (AID 1259241). Also: nearly all actives have a fitted effect of over 40% in size. In short, it runs like this: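 VM7Luc4E2 cells (endogenous ER-alpha, 4×ERE-luciferase), hormone-starved 5 days in charcoal-stripped FBS, were treated with compounds plus 0.1 nM 17beta-estradiol for 22 hr at 37C; viability read in same wells as CellTiter-Fluor live-cell protease fluorescence.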

Assay [10] is described as follows: qHTS assay to identify small molecule antagonists of the androgen receptor (AR) signaling pathway using the MDA cell line in the presence of 0.5 nM R1881 - cell viability counter screen (AID 1259242). Also: nearly all actives have a fitted effect of over 45% in size. Also: potency is read from the fitted curve at half-maximal effect. Summed up: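 Fluorescence from CellTiter-Fluor, which reports protease activity of live cells, was read 30 min after reagent addition to MDA-kb2 cells that had been incubated 16 hr with compound and 0.5 nM R1881.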

Assay [11] deals with Estrogen receptor (Homo sapiens) (UniProt P03372). The assay is described as follows: qHTS assay to identify small molecule antagonists of the estrogen receptor alpha (ER-alpha) signaling pathway using the BG1 cell line in the presence of 0.1 nM 17-beta-estradiol (AID 1259244). Also: nearly all actives have a fitted effect of over 50% in size. Also: potency is read from the fitted curve at half-maximal effect. In short, it runs like this: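 Quantitative high-throughput screen in VM7Luc4E2 cells: compound plus 0.1 nM E2 (final), 22 h, 37C, 5% CO2; ONE-Glo added, 30 min room temperature, luminescence measured.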
Estrogen receptor (Homo sapiens), sequence (P03372 whole entry, looked up): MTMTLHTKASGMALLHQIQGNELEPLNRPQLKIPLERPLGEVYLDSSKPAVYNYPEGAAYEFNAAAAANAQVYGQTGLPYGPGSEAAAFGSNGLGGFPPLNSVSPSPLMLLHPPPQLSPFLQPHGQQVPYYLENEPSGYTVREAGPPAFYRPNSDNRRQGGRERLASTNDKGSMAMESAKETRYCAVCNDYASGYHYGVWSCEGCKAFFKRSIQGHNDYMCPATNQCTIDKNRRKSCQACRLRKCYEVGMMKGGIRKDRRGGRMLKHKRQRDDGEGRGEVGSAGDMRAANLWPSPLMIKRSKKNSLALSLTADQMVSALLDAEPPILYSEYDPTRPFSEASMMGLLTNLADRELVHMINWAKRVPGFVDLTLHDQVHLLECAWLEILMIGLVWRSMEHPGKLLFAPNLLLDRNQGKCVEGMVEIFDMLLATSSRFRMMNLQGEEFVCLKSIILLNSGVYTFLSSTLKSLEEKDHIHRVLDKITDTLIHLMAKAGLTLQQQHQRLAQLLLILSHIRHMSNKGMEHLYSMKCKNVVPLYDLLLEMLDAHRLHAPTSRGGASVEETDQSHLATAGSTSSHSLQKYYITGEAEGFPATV

A short description of assay [12]: qHTS assay to identify small molecule HDAC inhibitors (AID 1259364). Also: nearly all actives have a fitted effect of over 45% in size. Also: potency is read from the fitted curve at half-maximal effect. In short, it runs like this:
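Endogenous HDAC class I/II activity was measured in wild-type HCT-116 cells by HDAC-Glo luminescence after 2 h compound treatment.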

Assay [13] can be described thus: qHTS assay to identify small molecule HDAC inhibitors - cell viability counter screen (AID 1259365). Summed up: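 Wild-type HCT-116 cells were seeded at 1,500 per well, incubated overnight at 37 C, then exposed to compounds in DMSO for 2hr. Viability was read by CellTiter-Glo luminescence after 30min at room temperature.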
Assay [14] in a line: qHTS assay to identify small molecule agonists of the sonic hedgehog signaling (Shh) pathway - cell viability counter screen (AID 1259366). Also: nearly all actives have a fitted effect of over 50% in size. Also: potency is read from the fitted curve at half-maximal effect. In short, it runs like this: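 NIH/3T3-derived 3T3 Gli1-Luc cells (stable Gli1-responsive firefly luciferase reporter) were seeded, rested 4 hr at 37 C/5% CO2, then exposed to compounds in DMSO for 24 hr; viability was read by CellTiter-Fluor fluorescence in the same wells.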

Assay [15] in a line: qHTS assay to identify small molecule antagonists of the sonic hedgehog signaling (Shh) pathway - cell viability counter screen (AID 1259367). Also: nearly all actives have a fitted effect of over 55% in size. Also: potency is read from the fitted curve at half-maximal effect. In short, it runs like this: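 Seed 3T3 Gli1-Luc cells at 2,000 per well; incubate 4 hr; add compound in DMSO, then conditioned medium; incubate at 37C with 5% CO2; add CellTiter-Fluor after 23 hr; read fluorescence 1 hr later.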
Assay [16] in a line: qHTS assay to identify small molecule agonists of the sonic hedgehog signaling (Shh) pathway (AID 1259368; calls by dose curve; also: nearly all actives have a fitted effect of over 15% in size; also: potency is read from the fitted curve at half-maximal effect). In short, it runs like this:
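Luminescent signal was taken as a measure of Gli1-controlled luciferase expression in stably transfected NIH/3T3-derived cells that had been treated for 24 hr with compounds delivered in DMSO.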

Assay [17] in a line: qHTS assay to identify small molecule phospholipidosis (PLD) inducers (AID 1259344; active = well fitted curve in the direction sought with a large enough effect; an effect the other way counts as inactive or inconclusive). In short, it runs like this: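 Quantitative HTS in HepG2: compound plus LipidTOX Red dye for 24 h, paraformaldehyde fixation with Hoechst 33342, widefield high-content imaging; amiodarone as positive and DMSO as negative control.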
Assay [18] in a line: A CellTox Green Cytotoxicity Assay to monitor cytotoxicity in HepG2 cells - 8 hour (AID 1224890). Also: nearly all actives have a fitted effect of over 45% in size. Also: potency is read from the fitted curve at half-maximal effect. Summed up:
as §2

For assay [19], the target named is Androgen receptor (Homo sapiens) (UniProt P10275). Kind of assay: qHTS assay to identify small molecule antagonists of the androgen receptor (AR) signaling pathway using the MDA cell line in the presence of 0.5 nM R1881 (AID 1259243). Summed up: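 Inhibition of R1881 (0.5 nM final) induced reporter signal was measured in human MDA-kb2 cells; note the MMTV promoter also responds to GR. Exposure lasted 16 hr at 37C.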
Androgen receptor (Homo sapiens), sequence (P10275 whole entry, looked up): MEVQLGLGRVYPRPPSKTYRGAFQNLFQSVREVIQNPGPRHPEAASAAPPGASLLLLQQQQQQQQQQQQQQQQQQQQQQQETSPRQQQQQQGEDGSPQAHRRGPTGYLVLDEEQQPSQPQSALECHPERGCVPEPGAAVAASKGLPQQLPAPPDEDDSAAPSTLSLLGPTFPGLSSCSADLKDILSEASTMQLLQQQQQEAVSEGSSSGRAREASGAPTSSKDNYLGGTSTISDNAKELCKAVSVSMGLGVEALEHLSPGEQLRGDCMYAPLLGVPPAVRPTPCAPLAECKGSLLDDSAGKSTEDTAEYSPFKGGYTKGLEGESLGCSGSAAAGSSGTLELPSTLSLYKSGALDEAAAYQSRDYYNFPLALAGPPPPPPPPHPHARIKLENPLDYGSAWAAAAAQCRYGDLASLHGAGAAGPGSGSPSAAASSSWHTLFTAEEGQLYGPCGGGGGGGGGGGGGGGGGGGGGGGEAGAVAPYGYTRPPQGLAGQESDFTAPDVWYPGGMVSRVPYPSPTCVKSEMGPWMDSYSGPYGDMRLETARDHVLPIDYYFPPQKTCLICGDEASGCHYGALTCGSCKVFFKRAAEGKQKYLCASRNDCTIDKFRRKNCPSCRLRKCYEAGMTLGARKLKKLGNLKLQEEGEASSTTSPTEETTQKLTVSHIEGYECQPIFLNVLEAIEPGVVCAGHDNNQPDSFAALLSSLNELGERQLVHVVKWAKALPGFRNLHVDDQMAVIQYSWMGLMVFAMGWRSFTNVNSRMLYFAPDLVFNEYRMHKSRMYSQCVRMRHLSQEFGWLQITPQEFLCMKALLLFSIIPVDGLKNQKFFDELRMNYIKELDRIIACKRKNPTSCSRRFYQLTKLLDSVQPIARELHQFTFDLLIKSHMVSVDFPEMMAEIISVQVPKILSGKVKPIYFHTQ

The structures appear in SMILES notation. A number with no mark means an inactive call. Inconclusive results are not listed. The source made the active and inactive calls. Unless noted, calls follow the shape of the dose curve; as a rule, active = well fitted curve in the direction sought with a large enough effect in the repeat runs; inconclusive = weak or mixed curves; inactive = no such curve, though single readings can be large; an effect the other way counts as inactive or inconclusive.

Take `CCC=CC#N`: the Potency entry in assay [1], in assay [2], in [3], in assay [4], in assay [5] and in [6] was “inactive” in each case. Moreover, the Potency result in [7], in assay [8], in assay [9], in assay [10], in [11] and in assay [13] was “inactive” throughout. In addition, the Potency entry in [14] and in assay [15] was “inactive” throughout. The Potency in [12] is 21 µM (active); in [16], 29.7 µM (active).

Regarding `CCCCN1CCCC1C(=O)Nc1c(C)cc(C)cc1C` (stereo unspecified), the figures for the Potency in [1], in assay [2] and in [3] were 16.9 µM (active), 23.9 µM (active) and 15.1 µM (active), respectively. Besides, the Potency entry in assay [4], in [6], in [8], in assay [9], in assay [10] and in assay [11] was “inactive” each time. Besides, the Potency result in assay [17], in assay [12], in [13], in assay [14] and in assay [16] was “inactive” each time.

Consider `CC(CC1c2ccccc2CCc2ccccc21)CN(C)C` (stereo unspecified), for which the Potency entry in [1], in assay [2], in [3], in [4], in assay [5] and in assay [6] was “inactive” throughout. The Potency result in [7], in assay [8], in assay [18], in assay [12], in assay [13] and in assay [14] was “inactive” throughout. For the same compound, the Potency entry in [15] and in assay [16] was “inactive” in each case.

Consider `CN1C(=O)N(c2ccccc2Br)Cc2cnc(Nc3ccc4c(c3)OCC(CO)O4)nc21` (stereo unspecified), for which the Potency entry in [1], in assay [2], in [3], in assay [7], in [12] and in assay [13] was “inactive” in each case. Besides, in assay [16], the Potency entry is “inactive”. The Potency was 6.92 µM (active) in assay [5]; 17.4 µM (active) in [6]; 48.6 µM (active) in [11]; 0.193 µM (active) in assay [14]; 1.72 µM (active) in assay [15].

Take `COc1cc(Nc2c(C#N)cnc3cc(OCCCN4CCN(C)CC4)c(OC)cc23)c(Cl)cc1Cl`: the Potency in [1] is 21.3 µM (active); in assay [5], 9.52 µM (active); in [6] it was 23.9 µM (active); in [10], 29.8 µM (active); in assay [14], 29.8 µM (active). In addition, the Potency result in [2], in assay [3], in assay [9], in assay [17], in [12] and in [13] was “inactive” in each case. In addition, the Potency result in assay [15] and in assay [16] was “inactive” each time.

In the case of `C=C1CCC2CC1C2(C)C` (stereo unspecified), the Potency entry in assay [1], in assay [2], in assay [4], in assay [5], in assay [6] and in assay [7] was “inactive” in each case. For the same compound, the Potency result in assay [8], in [18], in assay [10], in assay [11], in assay [12] and in assay [13] was “inactive” each time. For the same compound, the Potency entry in assay [14], in [15] and in [16] was “inactive” in each case.

Turning to `O=C(Nc1cccc2c(=O)cc(-c3nn[nH]n3)oc12)c1ccc(OCCCCc2ccccc2)cc1`, the Potency entry in assay [1], in [3], in assay [4], in assay [5], in assay [6] and in assay [7] was “inactive” in each case. Besides, the Potency result in [9], in assay [10], in [17], in [12], in assay [13] and in assay [14] was “inactive” each time. In addition, the Potency entry in assay [15] and in assay [16] was “inactive” in each case. Moreover, the Potency is 26.8 µM (active) in assay [2] and 21.3 µM (active) in assay [18].

Regarding `C=C(C)[C@@H]1CCC2=CCC[C@@H](C)[C@]2(C)C1`, the Potency result in [1], in assay [2], in assay [3], in assay [4], in [5] and in assay [6] was “inactive” in each case. The Potency result in [7], in assay [18], in assay [10], in assay [11], in assay [12] and in assay [13] was “inactive” in each case. In addition, the Potency result in assay [14], in assay [15] and in assay [16] was “inactive” each time. The Potency in assay [19] is 27.3 µM (active).

The record behind these values is PubChem BioAssay (Tox21).
